Measured values taken from ChEMBL document CHEMBL2218924, “A broad activity screen in support of a chemogenomic map for kinase signalling research and drug discovery” (Biochem J, 2013).

Columns and labels:
[1] = target: Tyrosine-protein kinase Lck (Homo sapiens) (UniProt P06239); settings: at 10 µM
[2] = target: Tyrosine-protein kinase Lck (Homo sapiens) (UniProt P06239); settings: at 1 µM
[3] = target: Tyrosine-protein kinase Lck (Homo sapiens) (UniProt P06239); settings: at 10 µM; remark: listed apart in the source
[4] = target: Tyrosine-protein kinase Lyn (Homo sapiens) (UniProt P07948); settings: at 10 µM
[5] = target: Mitogen-activated protein kinase 3 (Homo sapiens) (UniProt P27361); settings: at 10 µM
[6] = target: MAP kinase-activated protein kinase 2 (Homo sapiens) (UniProt P49137); settings: at 1 µM
[7] = target: MAP kinase-activated protein kinase 2 (Homo sapiens) (UniProt P49137); settings: at 10 µM
[8] = target: Serine/threonine-protein kinase MARK1 (Homo sapiens) (UniProt Q9P0L2); settings: at 1 µM
[9] = target: Serine/threonine-protein kinase MARK1 (Homo sapiens) (UniProt Q9P0L2); settings: at 10 µM
[10] = target: Dual specificity mitogen-activated protein kinase kinase 1 (Homo sapiens) (UniProt Q02750); settings: at 1 µM
[11] = target: Dual specificity mitogen-activated protein kinase kinase 1 (Homo sapiens) (UniProt Q02750); settings: at 10 µM
[12] = target: Maternal embryonic leucine zipper kinase (Homo sapiens) (UniProt Q14680); settings: at 1 µM
[13] = target: Maternal embryonic leucine zipper kinase (Homo sapiens) (UniProt Q14680); settings: at 10 µM
[14] = target: Misshapen-like kinase 1 (Homo sapiens) (UniProt Q8N4C8); settings: at 1 µM
[15] = target: Misshapen-like kinase 1 (Homo sapiens) (UniProt Q8N4C8); settings: at 10 µM
[16] = target: Tyrosine-protein kinase Lyn (Homo sapiens) (UniProt P07948); settings: at 1 µM
[17] = target: Mitogen-activated protein kinase 3 (Homo sapiens) (UniProt P27361); settings: at 1 µM
[18] = target: Mitogen-activated protein kinase 1 (Homo sapiens) (UniProt P28482); settings: at 1 µM
[19] = target: Mitogen-activated protein kinase 1 (Homo sapiens) (UniProt P28482); settings: at 10 µM
[20] = target: MAP kinase-activated protein kinase 3 (Homo sapiens) (UniProt Q16644); settings: at 10 µM
Sequence of MAP kinase-activated protein kinase 3 (Homo sapiens) (Q16644 whole entry, looked up): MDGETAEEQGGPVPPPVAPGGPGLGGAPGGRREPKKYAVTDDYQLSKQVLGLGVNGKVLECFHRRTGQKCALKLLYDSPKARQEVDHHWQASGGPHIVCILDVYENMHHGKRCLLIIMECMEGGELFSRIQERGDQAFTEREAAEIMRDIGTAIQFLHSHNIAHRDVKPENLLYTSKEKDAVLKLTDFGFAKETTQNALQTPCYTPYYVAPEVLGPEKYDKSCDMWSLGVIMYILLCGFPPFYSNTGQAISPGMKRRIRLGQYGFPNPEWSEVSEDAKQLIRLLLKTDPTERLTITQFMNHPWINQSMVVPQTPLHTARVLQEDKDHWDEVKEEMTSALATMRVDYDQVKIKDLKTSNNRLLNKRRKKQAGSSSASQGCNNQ

Sequence of Mitogen-activated protein kinase 1 (Homo sapiens) (P28482 whole entry): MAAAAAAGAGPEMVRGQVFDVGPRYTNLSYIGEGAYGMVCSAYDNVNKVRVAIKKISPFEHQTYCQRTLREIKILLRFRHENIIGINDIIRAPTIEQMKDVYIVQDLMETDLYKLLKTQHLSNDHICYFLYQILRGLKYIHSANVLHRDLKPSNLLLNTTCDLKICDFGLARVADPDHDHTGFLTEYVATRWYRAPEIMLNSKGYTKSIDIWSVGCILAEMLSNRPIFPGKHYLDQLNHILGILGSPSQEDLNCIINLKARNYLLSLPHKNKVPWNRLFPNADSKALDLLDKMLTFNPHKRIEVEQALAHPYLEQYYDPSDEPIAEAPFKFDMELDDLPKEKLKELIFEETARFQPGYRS
Sequence of Serine/threonine-protein kinase MARK1 (Homo sapiens) (Q9P0L2 whole entry, looked up): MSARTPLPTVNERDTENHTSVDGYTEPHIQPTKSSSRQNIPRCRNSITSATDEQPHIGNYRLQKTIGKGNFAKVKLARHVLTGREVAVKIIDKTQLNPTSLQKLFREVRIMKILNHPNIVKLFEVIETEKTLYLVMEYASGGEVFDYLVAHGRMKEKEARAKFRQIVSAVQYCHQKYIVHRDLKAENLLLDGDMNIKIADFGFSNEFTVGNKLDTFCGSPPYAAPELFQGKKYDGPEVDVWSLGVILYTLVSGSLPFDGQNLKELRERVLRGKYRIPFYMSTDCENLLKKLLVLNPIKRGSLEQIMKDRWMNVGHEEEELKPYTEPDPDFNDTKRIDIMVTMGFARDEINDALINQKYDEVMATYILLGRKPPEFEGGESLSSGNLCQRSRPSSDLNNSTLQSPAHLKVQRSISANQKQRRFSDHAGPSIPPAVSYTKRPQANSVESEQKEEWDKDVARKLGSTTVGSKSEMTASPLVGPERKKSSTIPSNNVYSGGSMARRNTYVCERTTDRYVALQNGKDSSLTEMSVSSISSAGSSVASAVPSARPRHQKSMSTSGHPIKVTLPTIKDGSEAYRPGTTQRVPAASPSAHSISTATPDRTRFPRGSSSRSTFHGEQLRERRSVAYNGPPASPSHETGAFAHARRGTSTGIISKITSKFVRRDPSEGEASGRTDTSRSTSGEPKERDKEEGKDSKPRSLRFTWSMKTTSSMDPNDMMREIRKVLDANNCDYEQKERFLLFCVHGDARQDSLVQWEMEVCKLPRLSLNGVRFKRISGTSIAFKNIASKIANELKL
Sequence of MAP kinase-activated protein kinase 2 (Homo sapiens) (P49137 whole entry, looked up): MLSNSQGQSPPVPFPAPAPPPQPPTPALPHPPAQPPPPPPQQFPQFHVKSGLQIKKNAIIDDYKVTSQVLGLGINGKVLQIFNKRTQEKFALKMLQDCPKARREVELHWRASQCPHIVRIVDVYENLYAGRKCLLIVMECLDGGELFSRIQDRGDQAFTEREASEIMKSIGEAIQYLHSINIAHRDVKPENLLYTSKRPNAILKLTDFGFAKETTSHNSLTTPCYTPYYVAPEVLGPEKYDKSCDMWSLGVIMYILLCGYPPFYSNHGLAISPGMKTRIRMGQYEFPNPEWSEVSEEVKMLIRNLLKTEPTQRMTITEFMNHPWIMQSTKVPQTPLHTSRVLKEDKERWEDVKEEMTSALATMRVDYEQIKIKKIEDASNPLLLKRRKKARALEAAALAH
Sequence of Tyrosine-protein kinase Lyn (Homo sapiens) (P07948 2-512 limits assumed): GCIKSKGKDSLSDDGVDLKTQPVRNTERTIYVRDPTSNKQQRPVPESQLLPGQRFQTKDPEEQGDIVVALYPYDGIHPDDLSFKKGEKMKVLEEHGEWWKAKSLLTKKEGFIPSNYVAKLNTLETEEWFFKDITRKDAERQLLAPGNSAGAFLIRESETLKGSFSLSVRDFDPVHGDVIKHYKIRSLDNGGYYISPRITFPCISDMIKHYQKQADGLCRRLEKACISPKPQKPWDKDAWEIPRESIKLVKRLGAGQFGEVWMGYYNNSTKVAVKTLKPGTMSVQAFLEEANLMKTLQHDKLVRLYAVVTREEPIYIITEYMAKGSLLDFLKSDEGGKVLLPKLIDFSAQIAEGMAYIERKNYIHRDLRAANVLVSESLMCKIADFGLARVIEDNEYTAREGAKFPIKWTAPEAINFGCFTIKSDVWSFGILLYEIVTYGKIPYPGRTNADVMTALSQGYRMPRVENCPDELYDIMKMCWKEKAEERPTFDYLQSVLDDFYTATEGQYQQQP
Sequence of Mitogen-activated protein kinase 3 (Homo sapiens) (P27361 whole entry): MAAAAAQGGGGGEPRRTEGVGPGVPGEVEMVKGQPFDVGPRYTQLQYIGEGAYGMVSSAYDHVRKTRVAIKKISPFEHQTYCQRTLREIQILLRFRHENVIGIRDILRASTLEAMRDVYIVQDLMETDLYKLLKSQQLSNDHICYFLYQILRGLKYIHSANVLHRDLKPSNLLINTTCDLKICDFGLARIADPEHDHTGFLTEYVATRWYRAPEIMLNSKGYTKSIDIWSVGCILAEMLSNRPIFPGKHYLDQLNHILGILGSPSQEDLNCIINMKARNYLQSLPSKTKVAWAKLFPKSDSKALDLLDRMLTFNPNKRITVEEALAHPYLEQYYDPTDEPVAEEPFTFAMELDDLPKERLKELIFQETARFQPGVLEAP
Sequence of Dual specificity mitogen-activated protein kinase kinase 1 (Homo sapiens) (Q02750 whole entry): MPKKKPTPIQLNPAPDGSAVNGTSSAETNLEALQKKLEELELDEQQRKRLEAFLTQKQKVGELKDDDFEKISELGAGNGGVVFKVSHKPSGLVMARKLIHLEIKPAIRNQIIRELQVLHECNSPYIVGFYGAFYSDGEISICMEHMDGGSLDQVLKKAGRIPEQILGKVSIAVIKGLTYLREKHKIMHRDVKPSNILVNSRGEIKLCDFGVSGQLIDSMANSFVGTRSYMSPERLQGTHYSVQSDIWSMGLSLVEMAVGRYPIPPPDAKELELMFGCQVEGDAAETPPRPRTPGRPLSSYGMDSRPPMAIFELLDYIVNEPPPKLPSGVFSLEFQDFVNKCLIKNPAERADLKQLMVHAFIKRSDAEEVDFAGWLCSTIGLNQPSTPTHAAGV
Sequence of Maternal embryonic leucine zipper kinase (Homo sapiens) (Q14680 whole entry, looked up): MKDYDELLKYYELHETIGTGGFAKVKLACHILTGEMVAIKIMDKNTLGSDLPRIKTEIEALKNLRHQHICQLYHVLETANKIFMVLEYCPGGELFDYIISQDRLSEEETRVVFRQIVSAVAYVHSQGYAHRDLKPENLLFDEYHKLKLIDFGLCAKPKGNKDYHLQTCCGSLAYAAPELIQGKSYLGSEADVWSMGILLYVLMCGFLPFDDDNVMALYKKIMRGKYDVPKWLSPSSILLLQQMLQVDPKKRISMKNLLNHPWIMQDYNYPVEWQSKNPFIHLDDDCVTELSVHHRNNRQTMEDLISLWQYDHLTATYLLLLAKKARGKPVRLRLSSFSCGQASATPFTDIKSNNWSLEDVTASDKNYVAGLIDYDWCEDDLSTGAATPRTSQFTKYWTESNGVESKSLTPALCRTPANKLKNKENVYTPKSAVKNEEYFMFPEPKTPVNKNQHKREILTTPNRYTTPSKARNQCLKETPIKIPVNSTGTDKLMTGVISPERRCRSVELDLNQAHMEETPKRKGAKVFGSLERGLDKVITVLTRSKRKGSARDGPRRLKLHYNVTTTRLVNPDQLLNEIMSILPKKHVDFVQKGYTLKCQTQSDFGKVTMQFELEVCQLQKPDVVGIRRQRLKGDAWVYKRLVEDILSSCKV
Sequence of Tyrosine-protein kinase Lck (Homo sapiens) (P06239 2-509 limits assumed): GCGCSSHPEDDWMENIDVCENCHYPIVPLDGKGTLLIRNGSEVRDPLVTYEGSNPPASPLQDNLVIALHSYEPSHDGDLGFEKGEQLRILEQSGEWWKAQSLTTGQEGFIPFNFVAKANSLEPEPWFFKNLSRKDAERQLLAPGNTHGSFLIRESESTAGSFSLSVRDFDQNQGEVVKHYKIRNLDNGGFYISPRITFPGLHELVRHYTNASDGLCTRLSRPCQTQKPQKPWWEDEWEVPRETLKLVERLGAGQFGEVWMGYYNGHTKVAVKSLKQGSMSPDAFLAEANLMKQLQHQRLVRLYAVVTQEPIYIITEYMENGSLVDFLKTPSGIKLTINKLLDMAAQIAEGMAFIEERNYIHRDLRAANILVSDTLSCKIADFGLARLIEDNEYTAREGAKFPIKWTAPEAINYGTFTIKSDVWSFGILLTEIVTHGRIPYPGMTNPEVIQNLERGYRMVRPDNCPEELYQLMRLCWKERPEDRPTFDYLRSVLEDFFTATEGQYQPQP

Row | Structure (SMILES) | residual activity [1] [%] | residual activity [2] [%] | residual activity [3] [%] | residual activity [4] [%] | residual activity [5] [%] | residual activity [6] [%] | residual activity [7] [%] | residual activity [8] [%] | residual activity [9] [%] | residual activity [10] [%] | residual activity [11] [%] | residual activity [12] [%] | residual activity [13] [%] | residual activity [14] [%] | residual activity [15] [%] | residual activity [16] [%] | residual activity [17] [%] | residual activity [18] [%] | residual activity [19] [%] | residual activity [20] [%]
1 | N#Cc1cnc2cnc(NCc3cccnc3)cc2c1Nc1ccc(F)c(Cl)c1 | 20 | 14 | 7 | 1 | 75 | 51 | 64 | -1 | -1 | 91 | 91 | 2 | 0 | 93 | 90 | – | – | – | – | –
2 | COc1ccc(OC)c2c(=S)c3ccccc3[nH]c12 | 101 | 103 | 92 | 84 | 112 | 102 | – | 87 | 74 | 114 | 110 | 102 | 84 | 108 | 94 | 80 | 97 | 111 | 101 | 89
3 | c1ccc(-c2n[nH]c3c2oc2ccccc23)cc1 | – | – | – | 30 | 80 | – | – | 69 | 44 | – | – | 43 | 7 | 73 | 34 | 68 | 86 | – | – | –
4 | CO[C@H]1C[C@@H]2CC[C@@H](C)[C@@](O)(O2)C(=O)C(=O)N2CCCC[C@H]2C(=O)O[C@H]([C@H](C)C[C@@H]2CC[C@@H](O)[C@H](OC)C2)CC(=O)[C@H](C)/C=C(\C)[C@@H](O)[C@@H](OC)C(=O)[C@H](C)C[C@H](C)/C=C/C=C/C=C/1C | 80 | 102 | 124 | 131 | 116 | 86 | 115 | 78 | 71 | 132 | 97 | 88 | 97 | 81 | 74 | 86 | 83 | 102 | 101 | 133
5 | O=c1cc(-c2cccc3c2Sc2ccccc2S3)oc(N2CCOCC2)c1 | 94 | 112 | 102 | 86 | 125 | 100 | 85 | 104 | 96 | 111 | 104 | 93 | 90 | 111 | 100 | 92 | 110 | 107 | 100 | 79
6 | O=Nc1c(-c2c(O)[nH]c3ccccc23)[nH]c2ccccc12 | 6 | 22 | 17 | 2 | 101 | 101 | 76 | 37 | 5 | 64 | 55 | – | 7 | 54 | 10 | 8 | 114 | 104 | 103 | 88
7 | COc1cc2ncnc(Nc3ccc(O)c(Br)c3)c2cc1OC | 7 | 21 | 10 | -2 | 45 | 106 | 106 | 70 | 54 | 119 | 80 | 73 | 28 | 83 | 47 | 7 | 68 | 98 | 75 | 106
8 | CCN(CC)C(=O)c1ccc(Nc2nc(OCC3CCCCC3)c3nc[nH]c3n2)cc1 | 3 | 20 | 7 | 1 | 29 | 81 | 39 | 60 | 17 | 48 | 48 | 40 | 3 | 94 | 63 | 20 | – | 99 | 42 | 69
9 | CC[n+]1c(/C=C/N(C)c2ccccc2)n(-c2ccccc2)c2ccc(-c3nc4ccccc4s3)cc21 | 322 | 92 | 65 | 73 | 96 | 95 | 63 | 108 | 111 | 138 | 95 | 91 | 46 | 102 | 84 | 73 | 111 | 105 | 100 | 86
10 | COc1cc2ncnc(Nc3ccc(Oc4ccccc4)cc3)c2cc1OC | -1 | -2 | 0 | 1 | 113 | 95 | 108 | 83 | 81 | 89 | 38 | 76 | 129 | 99 | 89 | 1 | 83 | 96 | 94 | 127
11 | Cc1cc(Nc2nc(-c3ccccc3)nc3ccccc23)n[nH]1 | 6 | 36 | 13 | 4 | – | – | – | 66 | 26 | – | 67 | 46 | 7 | 61 | 14 | 9 | – | 106 | – | –
12 | Cn1nc2c3c(cccc31)C(=O)c1ccccc1-2 | 93 | 106 | 86 | 50 | 96 | 77 | 73 | 76 | 62 | 95 | 91 | 67 | 59 | 93 | 80 | 89 | 83 | – | 97 | 66
13 | Cc1cncc2cccc(S(=O)(=O)N3CCCN(C(=O)CN)C[C@H]3C)c12 | 68 | 84 | 78 | 46 | 86 | 88 | 87 | 73 | 43 | – | – | 74 | 24 | 91 | 72 | 82 | 79 | – | – | –
